Data taken from PubChem BioAssay (NCI).
Compounds without any hit were thinned out: in the full panel of roughly 79,000, 15% have a hit. Activity calls are given as the source filed them. Cut-off read from the data, not from the text of the source: active = growth inhibition above about 70%; inactive = the rest.

Assay: NCI Yeast Anticancer Drug Screen. Data for the rad50EPP+ strain (AID 151);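 note: 0% = growth of vehicle-treated control cultures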
Settings: S. cerevisiae rad50 mutant strain, active compounds read high
Procedure: Growth inhibition of yeast strains with defined genetic alterations is measured as a screen for potential anti-cancer activity. Selected strains with alterations in DNA damage repair or cell cycle control were exposed to compounds and growth inhibition was measured relative to vehicle treated controls. The strain used in this assay is rad50EPP+

Measured: growth inhibition

CC(=O)CC[N+](C)(C)C
inactive: at 1.2 µM -7% | at 3.7 µM 4% | at 11.0 µM -4% | at 33.0 µM -15% | at 100.0 µM 7%

COc1ccc(/C=C2\CCc3ccccc3C2=O)cc1OC
inactive: at 1.2 µM -24% | at 3.7 µM -26% | at 11.0 µM 1% | at 33.0 µM 32% | at 100.0 µM 40%

CN(NC(=O)/C(=C/C=C/c1ccccc1)NC(=O)c1ccccc1)C1=C(Cl)C(=O)[N+](c2ccccc2)=CC1
inactive: at 1.2 µM 1% | at 3.7 µM 7% | at 11.0 µM 37% | at 33.0 µM 69%
active: at 100.0 µM 79%

C[n+]1c(-c2ccc(NC(=O)c3ccc(C(=O)Nc4ccc(-c5cn6ccccc6[n+]5C)cc4)cc3)cc2)cn2ccccc21
active: at 33.0 µM 77% | at 100.0 µM 88%
inactive: at 1.2 µM -23% | at 3.7 µM -6% | at 11.0 µM 36%

Cc1c2ccncc2c(C)c2c1oc1ccccc12
active: at 3.7 µM 82% | at 11.0 µM 84% | at 33.0 µM 98% | at 100.0 µM 97%
inactive: at 1.2 µM 52%

COC1=C(N=[N+]=[N-])C(=O)c2ncccc2C1=O
inactive: at 1.2 µM 31% | at 3.7 µM 60%
active: at 11.0 µM 89% | at 33.0 µM 94% | at 100.0 µM 95%

CCCC#CCOC(=O)c1cc([N+](=O)[O-])cc([N+](=O)[O-])c1
active: at 3.7 µM 92% | at 11.0 µM 99% | at 33.0 µM 99% | at 100.0 µM 99%
inactive: at 1.2 µM 22%

O=C1C(C(O)(C(F)(F)F)C(F)(F)F)CCC1C(O)(C(F)(F)F)C(F)(F)F (stereo not given)
inactive: at 1.2 µM -3% | at 3.7 µM -2% | at 11.0 µM 3% | at 33.0 µM 18% | at 100.0 µM 10%
